# Bioassay records: PubChem BioAssay, National Center for Advancing Translational Sciences (NCATS)
# ERK EGF block – qHTS Assay for Inhibitors of the ERK Signaling Pathway using a Homogeneous Screening Assay; Stimulation with EGF; HEK293-V1b, EGF-stimulated phospho-ERK AlphaScreen; Potency, µM (doses to about 11.5 µM), without a hit: top-dose activity change, negative = inhibition, hits mostly inhibitors; hit rate 0.41% among 130,000; AID 1454, 2008; active = well fitted inhibition curve with a large enough effect;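 also: plate controls were stimulated vehicle wells for no effect and unstimulated vehicle basal for full effect; nearly all actives have a fitted effect of over 55% in size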
#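 Cell line HEK293 (stable V1b), low serum overnight. Pretreatment: compound 30 min, 37C. EGF 25 nM, 5 min. Detection: SureFire AlphaScreen, 5 h RT. AC50 via standard Hill equation.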
# * = called active by the depositor; ! = not confirmed by another sample; [ ] = remark or other dose. Many of the other results were omitted from the sample, so hits are more common in it than they were. Potency is read from the fitted curve at half-maximal effect.
SMILES,ERK EGF block
CCN1/C(=C\C=C(C(C)=O)C(C)=O)Sc2ccccc21,2.1%
O=C(CSc1nc2ccccc2[nH]1)N/N=C/C=C/c1ccccc1[N+](=O)[O-],9.1%
CCC(C)NC(=O)C1CCCN1S(=O)(=O)c1ccc(Cl)cc1 (stereo unspecified),-25.1%
CCOC(=O)C1=C(N)Oc2cc(O)ccc2C1c1ccc([N+](=O)[O-])cc1 (stereo unspecified),17.8µM*
COc1ccc(N2C(=O)CC(NNC(=O)c3ccco3)C2=O)cc1 (stereo unspecified),-6.2%
CC1=NN(c2ccc(C(=O)OC(C)C)cc2)C(=O)/C1=C\C=C\c1ccco1,16.4%
CN(C(=O)COC(=O)c1n[nH]c2ccccc12)c1ccccc1,-9.1%
CCOc1ccccc1NC1=C(Cl)C(=O)N(c2ccc(OC)cc2)C1=O,2.7%
CCc1ccccc1NC(=S)N=Nc1c(O)n(C)c2ccc(S(=O)(=O)N3CCOCC3)cc12,1.6%
OC(CNCCC1C=Nc2ccccc21)Cn1c2ccc(Cl)cc2c2cc(Cl)ccc21 (stereo unspecified),22.4µM*
COc1ccccc1/C=C(/C(=O)OCC(N)=O)c1ccccc1,1.0%
O=C1NCN(CCO)CN1,-24.9%[57.5 µM]
CCCCCCN1C=CC=C/C1=C/C=C(C#N)C#N,10.1%
CCN1C(=C(C#N)C#N)C=Cc2ccccc21,-4.8%
Cc1cccc(Nc2c([N+](=O)[O-])c(=O)n(C)c3ccccc23)c1,2.8%
Cc1ccc(-n2ncc3c(N4CCCC(C)C4)ncnc32)c(C)c1 (stereo unspecified),-12.1%[57.5 µM]
Cc1cc2ccccn2c1C(=O)Nc1ccccc1,-5.8%
Nc1nccc(/C=C/c2c(F)cccc2Cl)n1,-6.4%
CN(C)c1ccc(N=Nc2ccccc2C(=O)OCC(=O)N(C)c2ccccc2)cc1,10µM*
CCOC(=O)C(Sc1nnc(-c2ccncc2)o1)C(C)=O (stereo unspecified),-3.5%
CC1=NN(c2ccccc2)C(=O)/C1=C/C=C/c1ccc(N(C)C)cc1,7.08µM*
CN(C)c1ccc(/C=C2/C(=O)Nc3ccccc32)cc1,-2.0%
Cc1cc(C)c(C)c(N=Nc2nc3ccccc3n2C)c1C,14.1µM*
COc1cccc(-c2nnn(CC(C)=O)n2)c1,-1.2%
CCC1CCCCN1CC(C)(C)NS(=O)(=O)c1ccccc1 (stereo unspecified),21.5%[57.5 µM]
SMILES,ERK EGF block
O=C1C(Nc2ccccc2)=C(NS(=O)(=O)c2ccccc2)C(=O)c2ccccc21,3.0%
O=C(/C=C/c1ccc2c(c1)OCO2)NCCCN1CCOCC1,-14.3%
CCCC(CCC)C(=O)NC1CCN(Cc2ccccc2)CC1,-5.3%
CC[n+]1c(/C=C/c2ccc(N(C)C)cc2)ccc2ccccc21,2.7%
Cc1cc(=O)oc2c3c4c(cc12)OCCN4CCC3,-6.4%
CN=c1scc(-c2ccccc2F)n1/N=C/c1ccc[nH]1,-2.6%
Cc1cc(C)c(OCCCCN2CCC(C)CC2)c(Br)c1,-1.4%
CC(=O)NNC(=O)CC(=O)Nc1nc(C23CC4CC(CC(C4)C2)C3)cs1,-5.6%
COc1ncccc1-c1nnn(-c2ccc(Cl)c(Cl)c2)n1,-17.3%[57.5 µM]
Clc1ccccc1C(c1ccccc1)(c1ccccc1)n1ccnc1,22.4µM*!
Cc1nn(-c2ccc(F)cc2)c(Cl)c1/C=C1\C(=O)Nc2ccccc21,28.2µM*
Cc1cc(NC(=O)c2ccccc2F)on1,-3.2%
Cc1ccc(C(=O)OCC(=O)c2c[nH]c3ccccc23)cc1,4.6%
O=C(Nc1ccccc1F)N1CCCC1c1cccnc1 (stereo unspecified),1.5%[57.5 µM]
CCc1ccc(/C=C2\Oc3cc(OS(C)(=O)=O)ccc3C2=O)cc1,4.2%
Cc1cccc(Nc2nc3ccccc3n3nnnc23)c1,-3.7%
Cc1ccc(-c2cc([C@H]3[C@@H]4C=CCC[C@@]4(C)C(=O)N3Cc3ccccc3)ccc2F)cc1,-10.4%[57.5 µM]
CCOC(=O)C1CCN(C2=C(NS(=O)(=O)c3ccc(Cl)cc3)C(=O)c3ccccc3C2=O)CC1,31.6µM*
COc1ccc(C(=O)NCC(=O)NCC(=O)OCC(=O)c2cccs2)cc1,-5.8%
O=C(NC(=S)NCCO)c1sc2ccccc2c1Cl,6.8%
Cc1ccc2ncnc(NCCCCCC(=O)O)c2c1,-10.2%[57.5 µM]
O=c1c2oc3ccccc3c2[nH]c(=S)n1-c1ccccc1,1.6%
Nc1nc(-c2ccc(Cl)c(Cl)c2)c(-c2ccncc2)s1,7.6%
O=C(C1CCCN1C(=O)c1cccs1)N1CCN(Cc2ccc3c(c2)OCO3)CC1 (stereo unspecified),3.9%[57.5 µM]
O=c1cnnc(N/N=C/C2CC=CCC2)[nH]1 (stereo unspecified),5.4%
CCN1C(=O)/C(=C2/C=Cc3cc(C)ccc3N2CC)N(C)C1=S,14.1µM*
O=[N+]([O-])c1cc(C(F)(F)F)cc([N+](=O)[O-])c1NN=C1CCCCC1,17.8µM*
O=C(N/N=C/c1cn(-c2ccccc2)nc1-c1cccnc1)c1cccnc1,-1.6%
O=C(O)c1cccc(NC2=C(N3CCOCC3)C(=O)c3ccccc3C2=O)c1,5.9%[57.5 µM]
O=S(=O)(Nc1ccc(N2CCCCC2)cc1)c1ccccc1,2.9%
